Results from PubChem BioAssay (NCI).
This is part of a sample that, as a whole, favours compounds with a hit. Of some 83,000 tested, about 20% had one in any assay.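 Interpretation: 100, growth as untreated; towards 0, rising growth inhibition; 0, no net growth; 0 to -100, cell death. Compounds scoring below 10 were considered active.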 A number with no mark means an inactive call. Active and inactive are the calls of the source.

Key:
Experiment in all cases: NCI-60 one-dose screen, 48 h (100 = growth as untreated, 0 = no growth, -100 = all killed)
Conditions in all cases: 10 µM unless noted
[1] = tested on: NCI-H23 lung
[2] = tested on: NCI-H226 lung
[3] = tested on: NCI-H322M lung
[4] = tested on: HOP-62 NSCLC
[5] = tested on: NCI-H460 lung
[6] = tested on: HOP-92 NSCLC
[7] = tested on: A549/ATCC NSCLC
[8] = tested on: 786-0 renal
[9] = tested on: COLO 205 colon
[10] = tested on: DU-145 prostate
[11] = tested on: K-562 leukemia
[12] = tested on: MALME-3M melanoma
[13] = tested on: MDA-MB-231 breast
[14] = tested on: RXF 393 renal
[15] = tested on: SF-268 CNS
[16] = tested on: SF-295 CNS
[17] = tested on: SF-539 CNS
[18] = tested on: UACC-257 melanoma
[19] = tested on: M14 melanoma

SMILES	growth [1]	growth [2]	growth [3]	growth [4]	growth [5]	growth [6]	growth [7]	growth [8]	growth [9]	growth [10]	growth [11]	growth [12]	growth [13]	growth [14]	growth [15]	growth [16]	growth [17]	growth [18]	growth [19]
NS(=O)(=O)c1ccc(-n2ncc3c(NC4CCCCC4)ncnc32)cc1	103%	91.5%	107%	101%	110%	47.4%	83%	81%	95%	100%	54.4%	108%	85.9%	13.4%	116%	48.9%	90.9%	79.6%	98.2%
C[C@H](C(=O)N[C@@H](Cc1ccc(-c2ccccc2)cc1)C(=O)NC1CC(C)(C)NC(C)(C)C1)c1ccc(-c2ccccc2)c(F)c1	-42% (active)	-26.7% (active)	-34% (active)	-67.4% (active)	-76.4% (active)	-69.7% (active)	-76.9% (active)	-88.6% (active)	-81.8% (active)	-89.3% (active)	-53.7% (active)	-77.4% (active)	-53.6% (active)	-55.6% (active)	-58.1% (active)	-54.5% (active)	-78.6% (active)	-62.9% (active)	-79.2% (active)
Cc1sc2nc(NCCc3cccs3)[nH]c(=O)c2c1C	98.5%	83.2%	104%	68.4%	95.7%	93.3%	58.7%	81.6%	91%	94.7%	82.5%	98.7%	92.5%	78.9%	95.4%	82.8%	91.4%	72%	82.9%
N#Cc1c(-c2ccccc2)cc(-c2ccccc2)n(CCCC(=O)O)c1=O	91.3%	101%	95.3%	85.1%	103%	119%	92%	99.6%	109%	111%	94.1%	96.5%	94.9%	91.5%	102%	93.2%	102%	96.5%	96%
COc1cc(NC(=O)NCc2ccco2)ccc1-c1ccc(NC(=O)NCc2ccco2)cc1OC	49.4%	14.1%	49.5%	33.8%	35.8%	23%	34.6%	40.1%	64.9%	56.6%	36%	78%	43.2%	-10.7% (active)	56.8%	46.3%	-1.88% (active)	51%	64.3%
N#Cc1c(NC(=O)c2ccco2)[n+]([O-])c2cc(Cl)c(Cl)cc2[n+]1[O-]	86.3%	106%	121%	137%	109%	212%	96.6%	107%	114%	103%	96.4%	123%	93.9%	91.3%	114%	135%	90.4%	99.3%	142%
CC(=O)N1N=C(c2ccc(Nc3nc(NCCO)nc(NCCO)n3)cc2)CC1c1ccc(Cl)cc1 (configuration not stated)	95.6%	103%	89.3%	93.7%	101%	109%	78.6%	89%	102%	98.6%	119%	91%	92.5%	108%	100%	96.6%	90.2%	91.8%	98.9%
Cc1sc2nc(NCc3ccccc3)[nH]c(=O)c2c1C	75.2%	82.1%	91.3%	39.2%	26.6%	69.4%	33.6%	67.2%	34.7%	73.4%	12.9%	75.7%	59.8%	69%	74.2%	52.4%	65.5%	73%	27.8%
